# High-throughput results (PubChem)
# Shown are actives, neighbours in structure and some others; about 1.9% of the full set was active somewhere.
# GLD-1 TGE inh: GLD-1/TGE RNA complex disruptors, primary screen, biochemical, fluorescence polarization; Female germline-specific tumor suppressor gld-1 (Caenorhabditis elegans), Q17339; purified GLD-1 + fluorescein TGE RNA; inhibition, % at 5.96 µM; actives 0.44% (n = 320,000); AID 2280, 2010;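 active = percent inhibition above a per-plate cutoff, the plate mean of test compounds plus 3 SD, cut at about 30% in these data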;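 also: 0% = DMSO wells with GLD-1 and probe and 100% = wells lacking GLD-1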
# MEX-5 binding: MEX-5 zinc finger RNA-binding disruptors – biochemical, C. elegans, fluorescence polarization, MLPCN library, primary screen. MEX-5/FITC-TCR2 RNA binding; stronger effect = lower value. activity score (negative = inhibition of binding), % at 10 µM. actives 0.38% (n = 300,000). AID 1832, 2009;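 active = inhibition past about -25% in most replicates, and total fluorescence under double the plate's negative control median, limit read from the data; inconclusive = replicates evenly split on the limit, or fluorescence at least double controls; inactive = too little inhibition in most replicates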;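 also: 0% = DMSO and -100% = 5 µM competing unlabeled TCR2 RNA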
# Bcl-xL primary: inhibitors of human Bcl-xL, primary screen, biochemical, fluorescence polarization, HTS. Bcl-2-like protein 1 (Homo sapiens), Q07817. GST-Bcl-xL / FITC-Bim BH3 peptide fluorescence polarization. inhibition, % at 10.9 µM. actives 0.7% (n = 320,000). AID 2129, 2009;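 active = inhibition above the mean of all tested compounds plus 3 SD, cutoff set per campaign, cut at about 30% in these data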;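 also: 0% = DMSO wells and 100% = unlabeled Bim-BH3 peptide competitor; inhibitors lower millipolarization by displacing the labeled peptide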
# LANA-H2B inh: blockers of LANA interaction with H2A/H2B – biochemical, FP readout, HTS, primary screen | inhibition, % (no concentration beside the values) | cell-free LANA-H2A/H2B peptide, fluorescence polarization | Protein LANA1 (Human herpesvirus 8 type P (isolate GK18)), Q9QR71 | actives 0.6% (n = 320,000); in the data active = inhibition mostly above about 10%, no sharp cut-off; inactive = mostly below about 6.7%
# Yeast superoxide: reduction of superoxide in aged yeast, primary screen, HTS; AID 2690, 2010; superoxide response (% of plate mean), % at 10 µM; S. cerevisiae aged cells, superoxide DHE fluorescence; stronger effect = lower value; actives 0.18% (n = 330,000);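 active = superoxide response under a set limit, about three screen SD below normal, cut at about 65% in these data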;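 also: yeast aged for seven days with compound at 30 °C before DHE staining; 100% = average MFI of all compound-treated wells on the plate with controls excluded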
# MCL1-BIM inh: inhibitors of MCL1 binding to BIM-BH3, primary screen, biochemical, fluorescence polarization; GST-MCL1 / FITC-Bim-BH3 fluorescence polarization; actives 0.68% (n = 320,000); AID 2057, 2009; Induced myeloid leukemia cell differentiation protein Mcl-1 (Homo sapiens), Q07820; inhibition, % at 10.9 µM;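 active = inhibition above the mean inhibition of all tested compounds plus 3 SD, set per campaign, cut at about 40% in these data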;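 also: 0% = DMSO wells and 100% = unlabeled Bim-BH3 peptide control; higher means more loss of mP so more displacement of Bim peptide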
# * = called active by the depositor; i = inactive; ? = inconclusive; . = no result given; + = active, no number.
SMILES,GLD-1 TGE inh,MEX-5 binding,Bcl-xL primary,LANA-H2B inh,Yeast superoxide,MCL1-BIM inh
CCCNS(=O)(=O)c1ccc(OCC(=O)Nc2ccc3c(c2)OCCO3)cc1,2,3,-2,7,92,-5
CC(=O)c1cc(F)ccc1OCC(=O)Nc1ccc2c(c1)OCO2,-4,.,.,-3,97,.
O=Cc1c(N2CCN(c3ccccc3)CC2)nc2ccccn2c1=O,-2,-3,8,3,139,-2
CC(=O)NC(Cc1cccc(C)c1)C(=O)NC1CCN(S(=O)(=O)c2ccccc2)CC1 (stereo unspecified),-6,0,5,13*,93,8
Cc1ccc(S(=O)(=O)n2c([N+](=O)[O-])cnc2C)cc1C,1,-1,-2,12*,84,-7
CC(=O)c1cc(NC(=O)c2cccc(C(F)(F)F)c2)c(=O)oc1/C=C/N(C)C,-72,-36*,-44,1,109,-85
COc1ccc(-c2cc(C(=O)N3CCCCCC3)c3cc(C)ccc3n2)cc1,-8,-4,1,-1,87,9
Cc1cc2n(n1)C(c1c[nH]c3ccccc13)Nc1ccccc1-2 (stereo unspecified),23,-32*,10,6,98,7
CC1(C)Cc2ccccc2C(C(=O)c2ccccc2)=N1,-7,0,3,-2,130,1
CC(=NCCc1c(C)[nH]c2ccc(C)cc12)C1=C(O)CC(c2ccccc2)CC1=O (stereo unspecified),2,1,5,-2,87,0
COc1cc(/C=N/N2CCN(C3c4ccccc4-c4ccccc43)CC2)ccc1O,1,-2,8,26*,99,12
CC1CN(Cc2c(O)ccc3c2oc(=O)c2ccccc23)CC(C)O1 (stereo unspecified),-3,-29*,18,-2,81,10
CC(Oc1ccccc1)C(=O)Nc1c2c(nn1-c1ccccc1)CS(=O)(=O)C2 (stereo unspecified),-2,1,-1,4,100,2
CSc1nnc(N2C(=O)C(O)=C(C(=O)c3ccco3)C2c2cccc(Cl)c2)s1 (stereo unspecified),37*,-26*,39*,8,109,33
CCOC(=O)[C@H]1[C@H]2COc3cc(OC)ccc3[C@@H]2N2C(=O)CN(Cc3ccc(OC)cc3)C(=O)[C@@]12C,-7,.,-5,-3,99,-6
COc1ccc(C(=O)O)cc1S(=O)(=O)Nc1ccccc1C(=O)NCc1ccc2c(c1)OCO2,4,.,6,-131,90,8
O=C(NCCc1ccc(Cl)cc1)C1CC(=O)N(C2CCCC2)C1 (stereo unspecified),-1,1,6,-2,108,3
CC(C)[C@H](NC(=O)c1ccccc1F)C(=O)OCC(=O)NC1CC1,-4,.,.,-3,113,.
Cc1occc1C(=O)N(Cc1nc(-c2ccccc2)no1)C(C)C,3,3,8,16*,80,0
Cc1cc2c(n1-c1ccc(C(=O)O)cc1)CCCCC2,.,-62*,.,5,103,.
O=S(=O)(c1ccc(=S)[nH]c1)N1CCCCCC1,-1,.,7,38*,105,10
CC1=CN2C(=N)/C(=C/c3ccc([N+](=O)[O-])o3)C(=O)N=C2S1,12,0,35*,0,78,31
COc1cc(C(=O)Nc2nc3ccccc3[nH]2)ccc1OC(F)F,1,2,73*,2,95,-6
COc1ccccc1/C=C/C(=O)NC(=S)Nc1ccccn1,-13,-1,1,8.0*,103,9
CC(=O)c1ccc(N2C(=O)[C@@H]3C(C(=O)CCN4C(=O)c5ccccc5C4=O)=NN[C@@H]3C2=O)cc1,-3,2,1,2,118,-13
SMILES,GLD-1 TGE inh,MEX-5 binding,Bcl-xL primary,LANA-H2B inh,Yeast superoxide,MCL1-BIM inh
CC(=O)c1c(C)oc2ccc(NS(=O)(=O)c3ccc(C)cc3)cc12,2,-3,-1,1,108,-2
Cc1ccc(NC(=O)CN(C)C(=O)CCSc2ccc(F)cc2)cc1,0,.,-3,18*,100,-3
Nc1cc([N+](=O)[O-])cc2oc(-c3ccccc3)cc12,-26,3,10,-1,129,-6
CCCCCCc1cc2cc(S(=O)(=O)c3ccc(F)cc3)c(=O)oc2cc1O,60*,1,10,0,108,1
CCOC(=O)C1=C(COC(=O)c2ccc(Br)o2)NC(=O)NC1C (stereo unspecified),2,-1,7,-2,106,3
O=C(CCNC(=O)c1ccc([N+](=O)[O-])cc1)Nc1cccc(S(=O)(=O)N2CCCCCC2)c1,7,.,3,12*,114,2
CC(OC(=O)Cn1c(C(F)(F)F)nc2ccccc21)C(=O)N1CCCc2ccccc21 (stereo unspecified),-4,.,1,26*,98,-3
COc1ccc(OC)c(NC(=O)c2cc(-c3cc(Cl)ccc3O)n[nH]2)c1,11,2,1,-2,103,0
Nc1nnc(CC(=O)N/N=C/c2cccc([N+](=O)[O-])c2)s1,0,2,8,0,93,3
C=CCn1c(CCNC(=O)c2cccs2)nnc1SCC(=O)c1cccc([N+](=O)[O-])c1,-2,2,-1,-2,89,8
O=[N+]([O-])c1cccc(/C=C/c2ccncc2)c1,-8,-2,1,0,97,5
C=CCN1C(=O)c2ccc(C(=O)N(CCC)CC(=O)Nc3ccccc3C)cc2C1=O,-6,1,-2,0,100,-7
CCOc1ccc(C2C=C(c3ccc(C)cc3)Nc3ncnn32)cc1 (stereo unspecified),26,-4,47*,4,99,41*
COC(=O)C(Cc1ccccc1)NC(=O)CCC(=O)NC(C)CCc1ccccc1 (stereo unspecified),-6,2,4,14*,103,5
CNC(=O)CC1C(=O)N(c2ccc(Cl)cc2)C(=S)N1NC(=O)c1cccc(F)c1 (stereo unspecified),-5,1,-1,-3,116,-3
Cc1ccc(S(=O)(=O)N2CCN(C(=O)C3CCN(C(=O)c4ccc(F)cc4)CC3)CC2)c(C)c1,-4,3,5,22*,114,3
